The source of these data is paper PMC11062922 (Nature Chemical Biology, 2023).

Where two headings read alike, the source gives them in different places.

Common to all, as to set-up: species or system human, MV4-11 + K-562 + COLO205 + SK-N-BE2 + OVCAR-8
The test system of test [1] is ADCK5. As to conditions: read-out: apparent Kd; compound concentrations:100 nM and 1000 nM (sheet 'Samples'); n = 1.
Test [2] has as its system ADRBK1. As to conditions: read-out: apparent Kd, n = 1.
In test [3] the test system is AKT2. As to conditions: read-out: apparent Kd, n = 1.
Test [4] concerns CDK4. As to conditions: read-out: apparent Kd, n = 1.
Test [5] concerns CDK6. The following applies: read-out: apparent Kd, n = 1.
For test [6], the system named is DDR1. As to conditions: read-out: apparent Kd; compound concentrations:100 nM and 1000 nM (sheet 'Samples'); n = 1.
The test system of test [7] is MAP2K2. The following applies: read-out: apparent Kd, n = 1.
The test system of test [8] is NNT. As to conditions: read-out: apparent Kd, n = 1.
Test [9] deals with NQO1. The following applies: read-out: apparent Kd, n = 1.
The test system of test [10] is RIOK2. As to conditions: read-out: apparent Kd, n = 1.
In test [11] the test system is STK26. As to conditions: read-out: apparent Kd; compound concentrations:100 nM and 1000 nM (sheet 'Samples'); n = 1.
In test [12] the test system is TP53RK. As to conditions: read-out: apparent Kd; compound concentrations:100 nM and 1000 nM (sheet 'Samples'); n = 1.
The test system of test [13] is ADK. As to conditions: read-out: apparent Kd; compound concentrations:100 nM and 1000 nM (sheet 'Samples'); n = 1.
The subject of test [14] is CDK10. As to conditions: read-out: apparent Kd; compound concentrations: 100 nM and 1000 nM (sheet 'Samples'), CATDS: 0.80077145880212897; n = 1.
The test system of test [15] is PRKAA2. As to conditions: read-out: apparent Kd; compound concentrations: 100 nM and 1000 nM (sheet 'Samples'), CATDS: 0.26734267999924899; n = 1.
Test [16] relates to GSK3A. As to conditions: read-out: apparent Kd; compound concentrations:100 nM and 1000 nM (sheet 'Samples'); n = 1.
Test [17] relates to AKT1. The following applies: read-out: apparent Kd; compound concentrations: 100 nM and 1000 nM (sheet 'Samples'), CATDS: 4.8230371724731401E-2; n = 1.
Test [18] deals with FLT3. The following applies: read-out: apparent Kd; compound concentrations: 100 nM and 1000 nM (sheet 'Samples'), CATDS: 6.2638012545430999E-2; n = 1.
Test [19] relates to HSP90B1. As to conditions: read-out: apparent Kd; compound concentrations: 100 nM and 1000 nM (sheet 'Samples'), CATDS: 7.7391071706101697E-2; n = 1.
In test [20] the test system is IARS. As to conditions: read-out: apparent Kd; compound concentrations: 100 nM and 1000 nM (sheet 'Samples'), CATDS: 5.4756501565327097E-2; n = 1.
Test [21] deals with MAP2K1. As to conditions: read-out: apparent Kd; compound concentrations: 100 nM and 1000 nM (sheet 'Samples'), CATDS: 5.5357684673120397E-2; n = 1.
In test [22] the test system is MAPK14. The following applies: read-out: apparent Kd; compound concentrations: 100 nM and 1000 nM (sheet 'Samples'), CATDS: 6.9601617206552405E-2; n = 1.
Test [23] concerns MAPKAPK2. As to conditions: read-out: apparent Kd; compound concentrations: 100 nM and 1000 nM (sheet 'Samples'), CATDS: 5.3693102707434E-2; n = 1.
For test [24], the system named is MDN1. The following applies: read-out: apparent Kd; compound concentrations: 100 nM and 1000 nM (sheet 'Samples'), CATDS: 0.23126444967608101; n = 1.
Test [25] relates to PYGL. The following applies: read-out: apparent Kd; compound concentrations: 100 nM and 1000 nM (sheet 'Samples'), CATDS: 4.60061770009558E-2; n = 1.
For test [26], the system named is VDAC3. As to conditions: read-out: apparent Kd; compound concentrations: 100 nM and 1000 nM (sheet 'Samples'), CATDS: 5.6878291770418803E-2; n = 1.
The subject of test [27] is MAP2K5. As to conditions: read-out: apparent Kd; compound concentrations:100 nM and 1000 nM (sheet 'Samples'); n = 1.
Test [28] has as its system RIPK3. As to conditions: read-out: apparent Kd; compound concentrations:100 nM and 1000 nM (sheet 'Samples'); n = 1.
Test [29] relates to PIP4K2C. As to conditions: read-out: apparent Kd; compound concentrations:100 nM and 1000 nM (sheet 'Samples'); n = 1.
[30] abbreviates: compound concentrations:100 nM and 1000 nM (sheet 'Samples').

`COC(=O)Nc1nc2ccc(Oc3ccc(NC(=O)Nc4cc(C(F)(F)F)ccc4F)cc3)cc2n1C.Cl` [GW692089A]: the potency estimated from few doses is 1770 nM in [1]; 1500 nM in test [2] (setting [30]); 2410 nM in [3] (setting [30]); 2200 nM in test [4] (setting [30]); 2300 nM in [5] (setting [30]); 1030 nM in test [6]. For the same molecule, the potency estimated from few doses in [7] (setting [30]) is 2020 nM; in test [8] (setting [30]), 1910 nM; in test [9] (setting [30]), 1810 nM; in test [10] (setting [30]), 2170 nM; in test [11], 1760 nM; in test [12], 1400 nM.

For the molecule `CC(=O)N[C@@H](Cc1ccc(OP(=O)(O)O)cc1)C(=O)N[C@H]1CCC(=O)N2CCC[C@@H](C(=O)NCc3ccc(O)cc3)N2C1=O` [RO0324381-000], the potency estimated from few doses in test [13] was 1270 nM.

`CS(=O)(=O)Nc1ccc(-c2ccc3c(NC(=O)C4CC4)n[nH]c3c2)cc1` [SB-742865]: the potency estimated from few doses in test [2] (compound concentrations: 100 nM and 1000 nM (sheet 'Samples'), CATDS: 0.24933386454831599) is 1840 nM; in [14] it was 107 nM; in test [15], 1440 nM.

Consider `O=C(Nc1n[nH]c2nc(-c3nccs3)c(Br)cc12)C1CCCC1` [SB-742609], for which the figures for the potency estimated from few doses in [1], in test [4] (setting [30]) and in [16] were 1310 nM, 1110 nM and 519 nM, respectively.

As to `Cc1ccc(NC(=O)Nc2cc(C(C)(C)C)nn2-c2ccccc2)cc1` [GSK1014915A], the potency estimated from few doses is 1290 nM in test [2] (compound concentrations: 100 nM and 1000 nM (sheet 'Samples'), CATDS: 5.8321770731493798E-2); 2030 nM in [17]; 1190 nM in [3] (compound concentrations: 100 nM and 1000 nM (sheet 'Samples'), CATDS: 6.0440208262816403E-2); 1710 nM in test [5] (compound concentrations: 100 nM and 1000 nM (sheet 'Samples'), CATDS: 5.1522031717759098E-2); 1110 nM in [18]; 749 nM in [19]. The potency estimated from few doses in [20] is 1480 nM; in test [21] it was 1440 nM; in test [7] (compound concentrations: 100 nM and 1000 nM (sheet 'Samples'), CATDS: 6.2527819701534898E-2), 1110 nM; in [22], 906 nM; in test [23], 1550 nM; in [24], 156 nM. For the same molecule, the potency estimated from few doses in [8] (compound concentrations: 100 nM and 1000 nM (sheet 'Samples'), CATDS: 4.6645770981233098E-2) is 2220 nM; in test [9] (compound concentrations: 100 nM and 1000 nM (sheet 'Samples'), CATDS: 6.3403997272240303E-2) it was 1080 nM; in [25], 2310 nM; in [10] (compound concentrations: 100 nM and 1000 nM (sheet 'Samples'), CATDS: 4.9711958169324999E-2), 1870 nM; in [26], 1360 nM.

As for `O=C(O)C(F)(F)F.O=C(O[C@H]1CN[C@H](C#Cc2cc3ncnc(Nc4ccc(Cc5ccccc5)cc4)c3s2)C1)N1CCOCC1` [GSK238583A], the potency estimated from few doses in [2] (setting [30]) is 1670 nM; in test [3] (setting [30]), 1770 nM; in test [27], 646 nM; in test [10] (setting [30]) it was 2420 nM; in test [28] it was 2260 nM.

For `CC(=O)c1c(C)c2cnc(Nc3ccc(N4CCNCC4)cn3)nc2n(C2CCCC2)c1=O` [PFE-PKIS_32], the potency estimated from few doses in [2] (setting [30]) was 1170 nM; in test [3] (setting [30]) it was 1960 nM; in test [4] (compound concentrations: 100 nM and 1000 nM (sheet 'Samples'), CATDS: 0.36803542167658398) it was 118 nM; in test [5] (setting [30]), 82.3 nM; in [29], 1610 nM; in test [10] (setting [30]), 2040 nM.
